In the library only some 10% were active in any assay of this set; here they are far more common.
HP1b binding inh = HTS for Inhibitors of HP1-beta Chromodomain Interactions with Methylated Histone Tails; AlphaScreen HP1-beta / biotin-H3K9me3 peptide binding; Potency, µM (series often up to 114 µM), actives largely listed as inhibitors; hit rate 0.56% among 390,000; AID 540317, 2011; also: nearly all actives have a fitted effect of over 70% in size
Target sequence (P83916 whole entry, looked up): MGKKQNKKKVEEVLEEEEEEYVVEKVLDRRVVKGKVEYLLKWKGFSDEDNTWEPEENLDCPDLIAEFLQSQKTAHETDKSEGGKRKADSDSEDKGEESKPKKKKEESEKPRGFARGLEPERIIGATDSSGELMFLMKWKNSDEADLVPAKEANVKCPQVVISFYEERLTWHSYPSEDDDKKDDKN
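HP1-beta protein (50 nM final) preincubated 30 min at room temperature with biotinylated H3(1-18)K9me3 peptide (50 nM) in PBS pH 7.4, 0.01% Tween-20, then compound added for 30 min. AlphaScreen streptavidin donor/nickel chelate acceptor beads (10 ug/mL final), 30 min dark, luminescence read.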
CtBP-E1A blk = qHTS Assay for Inhibitors of the CtBP/E1A Interaction; AlphaScreen GST-E1A/His-CtBP binding, 1536-well; stronger effect = lower value; activity change, % (test concentration not listed); AID 651724, 2012; CtBP / adenovirus E1A interaction (AlphaScreen); hit rate 0.49% among 340,000; in the data active = activity change below about -65%; inconclusive = mostly about -30% to -63%
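GST-E1A and His-tagged CtBP (125 nM each as 5X stock) were preincubated with pin-transferred compound for 2 h at 37 °C in the dark, then glutathione donor and nickel acceptor beads were added for 1 h before AlphaScreen reading.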
BAZ2B block = qHTS Assay for Inhibitors of BAZ2B; Bromodomain adjacent to zinc finger domain protein 2B (Homo sapiens), Q9UIF8; AlphaScreen BAZ2B-H3K14Ac peptide displacement; Potency, µM (doses to about 114 µM), actives largely listed as inhibitors; hit rate 4.4% among 360,000; also: nearly all actives have a fitted effect of over 60% in size
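In this displacement format the biotinylated H3(5-23) peptide acetylated at Lys14 serves as ligand at 50 nM, with BAZ2B at 50 nM in PBS pH 7.4 containing 0.01% Tween-20. Donor and acceptor beads are 10 ug/mL final.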
Six1-Eya2 inh = qHTS Assay for Inhibitors of the Six1/Eya2 Interaction; AlphaScreen GST-Six1/His-Eya2 binding, biochemical; stronger effect = lower value; activity change, % (concentration not given with the values); hit rate 0.56% among 360,000; AID 651725, 2012; in the data active = activity change below about -65%; inconclusive = mostly about -30% to -63%
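AlphaScreen luminescence read after one hour at 37 °C in darkness. Pin-transferred compounds met GST-Six1 and His-Eya2 protein (5X stock 250 nM/500 nM) plus glutathione donor and Ni-chelate acceptor beads (5X, 50 ug/mL).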
G9a block = qHTS Assay for Inhibitors of Histone Lysine Methyltransferase G9a; Histone-lysine N-methyltransferase EHMT2 (Homo sapiens), Q96KQ7; G9a H3K9 monomethylation, AlphaScreen, 2 h; Potency, µM (titrated, usually from 102 µM), actives largely listed as inhibitors; hit rate 8.8% among 350,000; AID 504332, 2011; also: nearly all actives have a fitted effect of over 75% in size
Target sequence (Q96KQ7 913-1193 limits assumed): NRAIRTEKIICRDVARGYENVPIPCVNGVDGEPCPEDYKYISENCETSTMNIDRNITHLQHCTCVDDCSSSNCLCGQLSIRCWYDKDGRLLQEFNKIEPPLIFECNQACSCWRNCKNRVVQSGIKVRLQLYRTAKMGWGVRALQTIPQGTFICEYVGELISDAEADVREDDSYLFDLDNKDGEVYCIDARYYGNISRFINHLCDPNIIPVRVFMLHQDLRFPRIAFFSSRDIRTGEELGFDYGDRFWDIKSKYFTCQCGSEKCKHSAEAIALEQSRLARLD
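AlphaScreen read-out: biotin-H3K9 peptide (500 nM) methylation by 20 nM enzyme with 20 uM SAM, 2 h at room temperature after 15 min compound preincubation; anti-monomethyl H3K9 antibody plus donor/acceptor beads, 10 min dark.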
JMJD2A Tudor inh = qHTS Assay for Inhibitors of JMJD2A-Tudor Domain. Lysine-specific demethylase 4A (Homo sapiens), O75164. AlphaScreen JMJD2A-Tudor / H3K4me3 peptide binding. Potency, µM (series often up to 114 µM), hits mostly inhibitors. hit rate 4.4% among 390,000; also: nearly all actives have a fitted effect of over 50% in size
Numbers stand for hits; . = inactive; ? = inconclusive; / = no result shown; [ ] = dose if it differs, or a comment. Unless noted, calls follow the shape of the dose curve; as a rule, active = well fitted inhibition curve with a large enough effect; inconclusive = small, poorly fitted or top-dose-only effect; inactive = no such curve, though single readings can be large or run the other way.

SMILES	HP1b binding inh	CtBP-E1A blk	BAZ2B block	Six1-Eya2 inh	G9a block	JMJD2A Tudor inh
Oc1ccc(N=Nc2ccc(Br)cc2)c(O)c1	.	/	25µM	.	?	.
Cc1cc(C)c(NC(=O)C2CCCN2CCC(C)C)c(C)c1 (stereo unspecified)	.	.	.	.	?	.
CN(CCNC(=O)c1cc2c(=O)n(C)c3ccccc3c2n1C)Cc1ccccc1	.	.	.	.	50.1µM	.
CC1(C)Oc2ccc3ccc(=O)oc3c2-c2cn[nH]c21	.	.	.	.	?	.
CCOC(=O)c1cncc(NC(=O)c2ccccc2)c1	.	.	.	.	.[2.33 µM]	.
CN(CCNC(=O)c1c[nH]c2c1ccc1ccccc12)CCNC(=O)c1c[nH]c2c1ccc1ccccc12	?	.	/	.	/	?
CN(C)CCCN(C(=O)c1ccc(S(=O)(=O)N2CCCCCC2)cc1)c1nc2c(F)cccc2s1	.	.	?	.	/	.
COc1ccc(CN2CCC(CO)(CCOc3ccccc3)CC2)c(OC)c1C	.	.	.	.	/	.
O=C(c1ccco1)N1CCN(C(=O)c2ccc(Cn3cc(Br)cn3)o2)CC1	.	.	.	.	50µM	.
Cc1ccc(CNS(=O)(=O)c2cc3[nH]c(=O)c(=O)[nH]c3cc2C)cc1	.	/	.	/	.	.
CCN(CC)C(=O)c1nn(-c2ccc(OC)cc2)c(=O)c2c(N)scc12	/	/	/	/	/	56µM
Cc1ccc(CSc2ccc(-c3ccc4c(c3)OCO4)nn2)cc1	.	.	.	.	50µM	.
CC(=NNC(=S)N1CC2CCC(CC2)C1)c1ccccn1	/	.	/	.	/	/
Cc1ccccc1NC(=O)C1c2cccc[n+]2CC(=O)N1c1c(C)cccc1C (stereo unspecified)	?	.	45µM	.	5.6µM	50µM
CCN(CC)CCN(C(=O)CCS(=O)(=O)c1ccccc1)c1nc2cc(OC)c(OC)cc2s1	.	.	.	.	18µM	.
O=[N+]([O-])c1ccc(CSc2nnc(SCc3ccc(Cl)cc3)s2)cc1	.	/	.	.	35.5µM	.
CCOC(=O)C1CCCN(Cc2ccc(OCc3ccccc3)c(OC)c2)C1 (stereo unspecified)	.	/	50µM	.	.[0.501 µM]	?
C/C(CCN1CCc2nc(-c3ccccc3)c(-c3ccccc3)cc2C1)=N\OC[C@@H](C)[C@H](OCc1ccccc1)C(C)C	.	.	.	?	45µM	.
O=C(c1ccccc1)c1cc2ccccc2oc1=O	.	.	.	.	.	.
C/C(=N\Nc1ccc(F)cc1F)c1ccccc1O	.	.	.	.	14.1µM	.
CSc1ccc(N/N=C(/C#N)S(=O)(=O)C(C)(C)C)cc1	?	/	?	.	50µM	.[11.4 µM]
COc1ccc(C(=S)N2CCOCC2)cc1OC(=O)c1cc(OC)c(OC)c(OC)c1	?	.	?	.	7.94µM	?
O=c1[nH]c2ccc(NS(=O)(=O)c3ccc(Cl)cc3)cc2[nH]1	.	.	.	.	56µM	.
CCCOC(=O)C(=O)NNc1ccccc1	.	.	.	.	40µM	.
O=C1c2ccccc2-c2onc3ccc(N4CCCC4)c1c23	20µM	?	14µM	-68	10µM	?
SMILES	HP1b binding inh	CtBP-E1A blk	BAZ2B block	Six1-Eya2 inh	G9a block	JMJD2A Tudor inh
CCOc1ccc(S(=O)(=O)N2CCOCC2)cc1NC(=O)c1ccc(N2CCCC2=O)cc1	.	.	.	.	32µM	.
O=C1/C(=C/c2ccc(O)c([N+](=O)[O-])c2)SC(=S)N1Cc1ccccc1	?	.	?	.	3.5µM	4µM
Cc1cc(C)c2c(=O)n(CC(=O)NC3CCCC3)sc2n1	8.91µM	.	79.4µM	.	0.501µM	2.24µM
Cc1ccc(/C=N/NC(=O)CSc2nc3ccccc3[nH]2)o1	.	.	?	.	44.7µM	.
CCOC(=O)CNC(=O)c1ccc(-c2nn(C)c(=O)c3ccccc23)cc1	.	/	.	/	.	.
NNc1nc(C(F)(F)F)nc2ccccc12	.	.	.	.	32µM	.
Cn1c(SCC(=O)c2ccccc2)nnc1-c1ccccn1	.	.	79µM	.	.	.
O=C(Cn1c(C(F)(F)F)nc2ccccc21)N1CCCC1	.	.	.	.	.	.
Fc1ccc(Nc2nnc(-c3ccncc3)s2)cc1Cl	/	.	/	.	/	/
CC(NCc1cccc(S(=O)(=O)N(C)C)c1)c1ccc(F)cc1 (stereo unspecified)	.	.	50µM	.	/	22µM
Cc1ccc(S(=O)(=O)NC(=O)C2(C)CCN2C(=O)c2ccccc2)cc1 (stereo unspecified)	/	.	/	.	/	/
Cc1oc(C(=O)O)cc1CSCc1cc(C(=O)O)c(C)o1	.	.	.	.	14µM	89µM
Cc1ccc(C(=O)Nc2ccc3oc(-c4ccc(C(C)(C)C)cc4)nc3c2)cc1	.	/	.	/	.	.
CNC(=O)C[C@H]1C(=O)N(c2ccc(Br)cc2)C[C@@H]1C	/	.	/	.	/	/
CC(=O)N1CCc2cc(S(=O)(=O)C(C)CC(=O)Nc3ccc(Br)c(C)c3)ccc21 (stereo unspecified)	.	/	.	/	.	.
Cc1cc(Nc2ccc(F)c(Cl)c2)n2nc(C)nc2n1	.	.	.	.	?	.
Clc1ccc(CN2CCN(/N=C/c3ccco3)CC2)cc1	?	.	?	.	50µM	?
O=C(NCCN1CCOCC1)C1CCN(Cc2ccccc2O)CC1	?	.	45µM	.	22µM	1.4µM
CCCCN1CCc2c([nH]c3ccccc23)C1=O	.	.	.	.	.[12.7 µM]	.
COc1ccc(/C=N/n2c(-c3cc(C)[nH]n3)n[nH]c2=S)cc1OC	.	/	?	.	/	3.5µM
CCOC(=O)N1CCN(Cc2nc3cc([N+](=O)[O-])ccc3n2C)CC1	.	.	.	.	.	.

High-throughput results from PubChem BioAssay.
